Laboratory results taken from PubChem BioAssay AID898 (University of Pittsburgh Molecular Library Screening Center, 2007).
In all, about 140,000 compounds went through this assay and about 220 (0.16%) were called active. The full list was thinned out, with actives kept by preference. Unmarked numbers belong to inactive results. Rule as the data show it: active = inhibition above about 50%; inactive = the rest.

System: YopH tyrosine phosphatase [Yersinia enterocolitica]
Experiment: inhibition of Yersinia YopH phosphatase – biochemical, fluorescence Ex485/Em525, primary screen (AID 898)
Details: hits give high values, concentration not given here

SMILES | inhibition
Cc1ccc(N(Cc2cc3ccccc3[nH]c2=O)C(=O)c2cccs2)cc1 | -10.8%
Cc1ccccc1-n1nc(C)c2c1N=C1C(Cl)=CC(Cl)=CN1C2c1ccc(C(=O)O)cc1 (stereo not given) | -22.9%
CCc1cccc(CC)c1NC(=O)COc1ccccc1C(=O)c1cc(C#N)c(=O)n(C2CCCCC2)c1 | -24.5%
S=C(NCCc1ccccc1)NCC1CCCO1 (stereo not given) | -37.5%
COc1ccc(OCCNS(=O)(=O)Cc2ccccc2)cc1 | -30.4%
CCCOc1ccc(NC(=O)C2OC3OC(C)(C)OC3C3OC(C)(C)OC23)cc1 (stereo not given) | -26.3%
CCCC(NC(=O)c1ccco1)c1nc2ccccc2[nH]1 (stereo not given) | -24.8%
Cc1coc2c(O)cc3c(c12)OC1(N2CCCCC2)C(=O)NCCCC31 (stereo not given) | 73% (active)
CCC(=O)Nc1c(C)n[nH]c1C | -26.6%
COc1cccc(-n2c(SCC(=O)c3c[nH]c4ccccc34)nc3ccccc3c2=O)c1 | -22.8%
COC(=O)c1sc(N)c(C(=O)OC)c1COC(=O)CNS(=O)(=O)c1ccc(C)cc1 | -21.7%
C=CCNCCCCOc1ccccc1 | -29.1%
N#Cc1ccc(C(=O)Nc2nc(-c3cccs3)c(C(=O)C(F)(F)F)s2)cc1 | -10.1%
O=C(Nc1ccccc1Cc1ccccc1)c1ccc2c(c1)SC1=NS(=O)(=O)CCN12 | -31.8%
CC(C)Cc1nn2c(=O)cc(O)nc2s1 | -35.6%
COC(=O)Cc1csc(/N=C/c2c(O)n(-c3cccc(C(F)(F)F)c3)c(=O)c3ccccc23)n1 | -22.8%
CCOC(=O)c1c(C)[nH]c(=S)c(C#N)c1-c1ccccc1 | -37.4%
C[n+]1ccccc1C1CCCC/C1=N\Nc1ccc([N+](=O)[O-])cc1[N+](=O)[O-] (stereo not given) | 3.63%
Cc1ccc(/C=C/C(=O)Nc2cc(S(=O)(=O)N3CCCCCC3)ccc2OCC(F)(F)F)o1 | 7.49%
COC(C(=O)Nc1ccc(C(C)=O)cc1)c1ccccc1 (stereo not given) | -28.2%

SMILES | inhibition
Cc1ccc2[nH]cc(CCCN3C(=O)c4ccccc4C3=O)c2c1 | -23.7%
CCCCCC(=O)Nc1ccc(S(=O)(=O)Nc2ccc(Cl)nn2)cc1 | -13.3%
O=c1cc(-c2ccccc2)[nH]c2cc(F)ccc12 | -25.5%
Cc1ccc(NC(=O)CN(C)Cc2ccc(F)cc2)c([N+](=O)[O-])c1 | -24.9%
CCCN1C(=O)C(Cc2nc3ccccc3c(=O)n2-c2ccccc2)c2cc(C)ccc21 (stereo not given) | -10.9%
O=C(NNC(=O)c1cc2c(s1)CCCC2)c1ccccc1 | -2.47%
COc1ccc2c(CC(=O)OCC(=O)Nc3ccccc3[N+](=O)[O-])coc2c1 | -29.4%
Cc1ccc(-c2cc(C(=O)N/N=C/C=C/c3ccccc3)n[nH]2)o1 | -23%
O=c1[nH]c(CN2CCN(S(=O)(=O)c3ccc4c(c3)OCCO4)CC2)nc2sc3c(c12)CCCC3 | -8.83%
COc1ccc(NC(=O)c2sc(N3CCOCC3)nc2-c2ccccc2)c(OC)c1 | -1.88%
Cc1ccccc1C(OCCN(C)C)C1CCCCC1 (stereo not given) | -18.4%
COc1ccc(-n2c(C)cc(C(=O)CSc3nnc(-c4cccs4)o3)c2C)cc1 | -23.9%
Cc1cc(C)cc(C(=O)NC(=S)Nc2ccc3[nH]c(=O)[nH]c3c2)c1 | -11.9%
CCCCCOc1ccc(/C=C/C(=O)NCCc2nc3ccccc3[nH]2)cc1OC | -36.7%
Cc1ccc(NC(=O)CCC(=O)N/N=C/c2ccco2)c(C)c1 | -19.1%
CCOc1ncccc1C(=O)N(C)CC(=O)Nc1ccc(F)cc1 | -16.5%
COc1ccc(-n2c(C)cc(C(=O)CN3C(=O)NC4(CCc5ccccc54)C3=O)c2C)cc1 (stereo not given) | -19.6%
Brc1ccc(C2CC(c3ccccc3)=Nc3ccccc3N2)cc1 (stereo not given) | -11.5%
Cc1cc(C)c(C2C3=C(Nc4c2c(C)nn4-c2ccccn2)c2ccccc2C3=O)c(C)c1 (stereo not given) | -0.15%
Cc1ccc(S(=O)(=O)Nc2nc(C)cc(N/N=C/c3ccc(O)cc3)n2)cc1 | -24.5%
